Columns and labels:
Experiment in all cases: log2 ratio of Biotin-Ahx-Ub-VS probe labelling (fragment/DMSO); higher = less target engagement (more negative = stronger competition), active = hit call of the paper (q ≤ 0.05, log2 ratio ≤ -1)
Conditions in all cases: compound concentration: 200 uM; treatment time: 3 h
USP34 = USP34 (UniProt Q70CQ2)
Outline: (§1)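 The table lists average log2 ratios of fragment over vehicle, from an unpaired t-test on global-median-normalised Spectronaut label-free quantities. Proteins with ≥2 unique peptides were used. Samples were HEK293T lysate (495 µg) treated in triplicate with fragment at 200 µM or vehicle for 3 h, then with Biotin-Ahx-Ub-VS (0.5 µM final) for 1 h, with labelled DUBs NeutrAvidin-enriched and run by diaPASEF LC-MS/MS.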

USP36 = molecular target: T1, USP36 (UniProt Q9P275)
T1 sequence (whole entry): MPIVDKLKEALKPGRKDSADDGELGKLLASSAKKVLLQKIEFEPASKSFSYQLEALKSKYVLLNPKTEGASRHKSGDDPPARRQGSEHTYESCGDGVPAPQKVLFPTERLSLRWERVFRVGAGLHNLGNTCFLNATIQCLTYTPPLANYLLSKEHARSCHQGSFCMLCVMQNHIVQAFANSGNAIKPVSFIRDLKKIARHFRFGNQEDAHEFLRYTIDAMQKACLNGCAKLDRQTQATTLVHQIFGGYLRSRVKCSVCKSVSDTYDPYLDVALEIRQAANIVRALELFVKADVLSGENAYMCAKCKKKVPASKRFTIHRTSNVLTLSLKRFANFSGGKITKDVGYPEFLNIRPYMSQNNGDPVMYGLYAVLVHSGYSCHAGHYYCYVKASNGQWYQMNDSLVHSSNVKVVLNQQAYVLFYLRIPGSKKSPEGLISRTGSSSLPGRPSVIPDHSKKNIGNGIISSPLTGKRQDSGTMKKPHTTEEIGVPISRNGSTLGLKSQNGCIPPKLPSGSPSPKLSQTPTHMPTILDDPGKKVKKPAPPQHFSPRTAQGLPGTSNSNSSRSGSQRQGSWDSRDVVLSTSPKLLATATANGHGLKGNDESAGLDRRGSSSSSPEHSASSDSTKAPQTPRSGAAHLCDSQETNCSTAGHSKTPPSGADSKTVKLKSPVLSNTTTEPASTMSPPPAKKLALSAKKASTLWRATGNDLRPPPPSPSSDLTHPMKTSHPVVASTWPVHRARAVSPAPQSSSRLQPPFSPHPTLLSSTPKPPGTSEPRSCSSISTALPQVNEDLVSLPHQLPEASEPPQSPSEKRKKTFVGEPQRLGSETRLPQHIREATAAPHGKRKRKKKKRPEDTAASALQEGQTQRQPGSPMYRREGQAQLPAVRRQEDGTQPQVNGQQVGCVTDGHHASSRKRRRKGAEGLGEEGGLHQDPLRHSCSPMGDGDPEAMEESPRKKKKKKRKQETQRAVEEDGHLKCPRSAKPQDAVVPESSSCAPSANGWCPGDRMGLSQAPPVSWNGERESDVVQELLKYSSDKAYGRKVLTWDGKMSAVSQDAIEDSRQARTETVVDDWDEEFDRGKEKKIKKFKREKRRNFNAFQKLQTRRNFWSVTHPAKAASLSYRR
Outline: as §1

USP38 = molecular target: T2, USP38 (UniProt Q8NB14)
T2 sequence (whole entry): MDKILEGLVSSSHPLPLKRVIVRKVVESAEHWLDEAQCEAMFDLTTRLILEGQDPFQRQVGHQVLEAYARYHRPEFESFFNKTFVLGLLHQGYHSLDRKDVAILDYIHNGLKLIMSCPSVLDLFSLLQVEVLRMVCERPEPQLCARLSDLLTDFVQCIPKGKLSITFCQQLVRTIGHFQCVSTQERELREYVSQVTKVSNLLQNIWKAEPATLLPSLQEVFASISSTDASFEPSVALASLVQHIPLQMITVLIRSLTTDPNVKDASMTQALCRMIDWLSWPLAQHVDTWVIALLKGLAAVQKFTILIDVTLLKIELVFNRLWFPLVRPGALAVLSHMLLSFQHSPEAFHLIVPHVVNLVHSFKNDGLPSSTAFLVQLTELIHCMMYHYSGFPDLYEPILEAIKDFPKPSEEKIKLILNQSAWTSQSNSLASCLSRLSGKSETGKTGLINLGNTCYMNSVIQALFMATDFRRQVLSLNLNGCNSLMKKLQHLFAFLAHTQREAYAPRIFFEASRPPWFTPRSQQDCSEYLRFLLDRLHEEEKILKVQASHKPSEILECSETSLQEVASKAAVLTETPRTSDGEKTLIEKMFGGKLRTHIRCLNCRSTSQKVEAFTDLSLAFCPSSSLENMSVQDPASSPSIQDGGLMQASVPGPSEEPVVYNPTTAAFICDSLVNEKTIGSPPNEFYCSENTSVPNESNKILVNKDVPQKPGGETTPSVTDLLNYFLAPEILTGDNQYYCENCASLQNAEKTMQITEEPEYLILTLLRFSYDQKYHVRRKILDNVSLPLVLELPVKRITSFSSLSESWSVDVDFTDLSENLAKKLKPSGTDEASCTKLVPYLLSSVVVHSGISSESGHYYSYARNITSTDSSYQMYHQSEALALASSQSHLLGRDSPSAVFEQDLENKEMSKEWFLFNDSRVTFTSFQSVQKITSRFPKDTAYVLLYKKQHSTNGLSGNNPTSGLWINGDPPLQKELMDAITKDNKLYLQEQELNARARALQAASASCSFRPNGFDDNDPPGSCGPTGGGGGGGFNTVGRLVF
Outline: as §1

USP39 = molecular target: T3, USP39 (UniProt Q53GS9)
T3 sequence (whole entry): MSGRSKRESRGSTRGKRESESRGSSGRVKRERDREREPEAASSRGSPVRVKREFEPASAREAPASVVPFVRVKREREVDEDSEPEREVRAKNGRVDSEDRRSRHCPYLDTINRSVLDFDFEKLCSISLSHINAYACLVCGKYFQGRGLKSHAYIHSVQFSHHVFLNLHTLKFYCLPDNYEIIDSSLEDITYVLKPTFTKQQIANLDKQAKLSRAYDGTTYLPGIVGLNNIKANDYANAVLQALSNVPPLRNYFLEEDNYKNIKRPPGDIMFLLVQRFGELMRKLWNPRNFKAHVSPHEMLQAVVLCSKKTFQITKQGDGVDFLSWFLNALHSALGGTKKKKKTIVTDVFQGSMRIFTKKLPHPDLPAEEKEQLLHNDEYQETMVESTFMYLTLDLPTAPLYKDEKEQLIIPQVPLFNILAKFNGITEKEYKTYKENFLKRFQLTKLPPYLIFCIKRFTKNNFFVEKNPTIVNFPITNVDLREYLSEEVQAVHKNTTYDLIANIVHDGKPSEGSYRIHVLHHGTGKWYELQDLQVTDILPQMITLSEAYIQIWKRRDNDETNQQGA
Outline: as §1

USP4 = molecular target: T4, USP4 (UniProt Q13107)
T4 sequence (whole entry): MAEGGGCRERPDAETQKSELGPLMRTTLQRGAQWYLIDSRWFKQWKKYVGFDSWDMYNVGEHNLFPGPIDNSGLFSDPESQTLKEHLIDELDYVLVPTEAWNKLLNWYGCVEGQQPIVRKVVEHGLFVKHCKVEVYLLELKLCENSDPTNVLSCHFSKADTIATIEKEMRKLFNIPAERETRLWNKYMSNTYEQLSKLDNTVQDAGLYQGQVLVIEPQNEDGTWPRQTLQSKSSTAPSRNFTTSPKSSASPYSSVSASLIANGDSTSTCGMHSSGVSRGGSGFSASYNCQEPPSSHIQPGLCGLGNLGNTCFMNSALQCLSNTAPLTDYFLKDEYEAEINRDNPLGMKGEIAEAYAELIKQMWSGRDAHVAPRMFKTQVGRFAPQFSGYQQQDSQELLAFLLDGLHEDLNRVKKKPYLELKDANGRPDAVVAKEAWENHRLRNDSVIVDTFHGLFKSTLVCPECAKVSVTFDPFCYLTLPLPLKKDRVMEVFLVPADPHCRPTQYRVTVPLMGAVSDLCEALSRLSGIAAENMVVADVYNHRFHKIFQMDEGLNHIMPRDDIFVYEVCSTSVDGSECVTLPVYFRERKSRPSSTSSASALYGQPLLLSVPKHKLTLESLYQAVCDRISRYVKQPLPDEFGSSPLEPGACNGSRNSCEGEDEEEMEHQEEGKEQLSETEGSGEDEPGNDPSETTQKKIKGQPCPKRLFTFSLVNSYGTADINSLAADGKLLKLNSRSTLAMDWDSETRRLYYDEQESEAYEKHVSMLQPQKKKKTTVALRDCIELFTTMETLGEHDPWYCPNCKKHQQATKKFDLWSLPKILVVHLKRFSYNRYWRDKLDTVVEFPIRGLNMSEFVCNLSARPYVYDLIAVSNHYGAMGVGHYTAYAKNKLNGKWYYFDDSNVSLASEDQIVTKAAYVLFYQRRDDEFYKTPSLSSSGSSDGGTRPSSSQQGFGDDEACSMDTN
Outline: as §1

Measured: log2 ratio of Biotin-Ahx-Ub-VS probe labelling

USP34, sequence (Q70CQ2 whole entry, the tested form may be a part): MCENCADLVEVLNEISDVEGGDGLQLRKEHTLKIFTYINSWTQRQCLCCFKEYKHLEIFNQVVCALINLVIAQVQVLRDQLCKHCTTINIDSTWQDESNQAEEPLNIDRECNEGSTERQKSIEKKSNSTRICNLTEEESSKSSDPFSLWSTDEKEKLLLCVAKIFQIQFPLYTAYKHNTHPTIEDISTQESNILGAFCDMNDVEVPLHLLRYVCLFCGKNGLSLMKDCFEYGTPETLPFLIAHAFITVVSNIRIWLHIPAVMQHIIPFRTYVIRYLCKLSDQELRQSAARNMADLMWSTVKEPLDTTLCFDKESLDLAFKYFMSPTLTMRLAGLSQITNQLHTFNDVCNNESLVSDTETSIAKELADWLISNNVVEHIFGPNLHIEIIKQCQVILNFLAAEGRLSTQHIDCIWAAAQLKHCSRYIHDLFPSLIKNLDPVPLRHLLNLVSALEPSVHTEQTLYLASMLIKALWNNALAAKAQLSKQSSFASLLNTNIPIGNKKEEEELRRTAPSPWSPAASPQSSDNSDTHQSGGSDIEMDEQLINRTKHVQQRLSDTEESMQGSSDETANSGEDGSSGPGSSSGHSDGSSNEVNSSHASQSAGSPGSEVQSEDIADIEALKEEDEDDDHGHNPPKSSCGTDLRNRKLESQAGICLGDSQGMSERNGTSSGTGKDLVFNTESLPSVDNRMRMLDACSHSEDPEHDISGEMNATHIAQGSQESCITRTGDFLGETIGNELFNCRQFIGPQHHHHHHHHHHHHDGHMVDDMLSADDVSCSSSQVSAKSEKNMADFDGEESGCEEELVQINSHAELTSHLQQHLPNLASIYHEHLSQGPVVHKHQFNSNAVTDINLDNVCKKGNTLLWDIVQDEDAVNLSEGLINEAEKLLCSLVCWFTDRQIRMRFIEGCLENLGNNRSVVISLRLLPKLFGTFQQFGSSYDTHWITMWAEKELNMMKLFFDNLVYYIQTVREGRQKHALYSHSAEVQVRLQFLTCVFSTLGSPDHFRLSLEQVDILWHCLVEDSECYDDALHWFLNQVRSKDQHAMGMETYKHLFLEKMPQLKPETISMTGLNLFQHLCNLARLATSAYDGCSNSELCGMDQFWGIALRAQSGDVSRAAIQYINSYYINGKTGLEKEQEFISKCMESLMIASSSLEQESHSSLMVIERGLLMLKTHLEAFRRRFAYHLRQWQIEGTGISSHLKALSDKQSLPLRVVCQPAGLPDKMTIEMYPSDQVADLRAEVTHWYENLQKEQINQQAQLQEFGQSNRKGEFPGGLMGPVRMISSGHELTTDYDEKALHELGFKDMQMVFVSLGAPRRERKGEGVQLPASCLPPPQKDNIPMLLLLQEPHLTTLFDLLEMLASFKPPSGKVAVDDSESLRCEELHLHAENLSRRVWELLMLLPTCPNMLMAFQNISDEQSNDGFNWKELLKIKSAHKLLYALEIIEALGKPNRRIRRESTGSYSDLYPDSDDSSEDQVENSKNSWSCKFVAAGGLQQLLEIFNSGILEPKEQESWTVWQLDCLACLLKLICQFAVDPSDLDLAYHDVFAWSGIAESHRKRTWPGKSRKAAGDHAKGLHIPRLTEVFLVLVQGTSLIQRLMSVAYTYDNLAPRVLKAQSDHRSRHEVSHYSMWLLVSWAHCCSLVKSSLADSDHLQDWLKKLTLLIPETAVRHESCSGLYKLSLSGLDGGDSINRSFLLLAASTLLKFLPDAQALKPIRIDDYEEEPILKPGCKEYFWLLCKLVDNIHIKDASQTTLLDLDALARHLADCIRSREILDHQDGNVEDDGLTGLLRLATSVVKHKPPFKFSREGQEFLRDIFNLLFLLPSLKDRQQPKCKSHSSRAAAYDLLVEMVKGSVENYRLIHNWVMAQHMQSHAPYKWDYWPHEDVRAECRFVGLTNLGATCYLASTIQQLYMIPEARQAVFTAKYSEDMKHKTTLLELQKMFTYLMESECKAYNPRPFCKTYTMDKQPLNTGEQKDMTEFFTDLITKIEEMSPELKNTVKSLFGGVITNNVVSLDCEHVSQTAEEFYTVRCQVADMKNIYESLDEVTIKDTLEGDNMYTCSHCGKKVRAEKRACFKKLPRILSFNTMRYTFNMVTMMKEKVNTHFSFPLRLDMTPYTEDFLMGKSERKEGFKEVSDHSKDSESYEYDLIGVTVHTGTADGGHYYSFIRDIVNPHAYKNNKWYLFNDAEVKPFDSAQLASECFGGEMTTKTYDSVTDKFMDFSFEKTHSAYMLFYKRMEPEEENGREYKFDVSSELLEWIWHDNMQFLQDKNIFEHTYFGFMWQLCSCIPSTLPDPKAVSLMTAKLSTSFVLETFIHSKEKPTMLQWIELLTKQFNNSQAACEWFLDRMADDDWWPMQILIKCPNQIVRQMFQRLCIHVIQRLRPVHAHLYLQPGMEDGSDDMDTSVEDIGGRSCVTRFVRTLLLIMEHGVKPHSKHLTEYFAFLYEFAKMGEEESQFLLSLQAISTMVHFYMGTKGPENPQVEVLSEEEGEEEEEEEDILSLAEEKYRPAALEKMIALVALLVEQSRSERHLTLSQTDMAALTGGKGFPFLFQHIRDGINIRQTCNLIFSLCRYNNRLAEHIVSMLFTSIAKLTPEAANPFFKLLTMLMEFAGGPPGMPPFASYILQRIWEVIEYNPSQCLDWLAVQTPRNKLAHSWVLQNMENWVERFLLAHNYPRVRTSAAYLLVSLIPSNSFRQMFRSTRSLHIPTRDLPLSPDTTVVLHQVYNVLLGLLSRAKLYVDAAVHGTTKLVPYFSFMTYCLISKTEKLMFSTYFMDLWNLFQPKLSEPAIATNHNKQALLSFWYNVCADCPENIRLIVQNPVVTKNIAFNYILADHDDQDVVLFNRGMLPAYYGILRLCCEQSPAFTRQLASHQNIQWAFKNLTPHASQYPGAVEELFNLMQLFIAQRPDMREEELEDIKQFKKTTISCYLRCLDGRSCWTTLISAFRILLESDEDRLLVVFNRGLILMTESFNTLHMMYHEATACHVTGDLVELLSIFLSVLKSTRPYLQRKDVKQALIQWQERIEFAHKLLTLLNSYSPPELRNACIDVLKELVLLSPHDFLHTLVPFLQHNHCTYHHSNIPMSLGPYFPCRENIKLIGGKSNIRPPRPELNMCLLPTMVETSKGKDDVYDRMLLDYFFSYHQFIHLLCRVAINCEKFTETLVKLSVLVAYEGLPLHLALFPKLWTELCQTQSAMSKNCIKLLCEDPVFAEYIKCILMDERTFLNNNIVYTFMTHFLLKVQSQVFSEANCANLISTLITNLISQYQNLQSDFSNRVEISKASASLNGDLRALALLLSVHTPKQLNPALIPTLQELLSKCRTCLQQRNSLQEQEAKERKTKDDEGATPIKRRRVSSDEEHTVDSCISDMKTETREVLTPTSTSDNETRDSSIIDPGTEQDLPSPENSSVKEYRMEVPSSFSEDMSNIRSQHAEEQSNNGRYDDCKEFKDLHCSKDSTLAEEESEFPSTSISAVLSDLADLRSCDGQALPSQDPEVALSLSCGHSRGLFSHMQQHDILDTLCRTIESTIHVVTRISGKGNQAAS

Cc1ccc2nnc(CNC(=O)CCl)n2c1
inactive: USP34 -0.0797 | USP36 -0.0909 | USP38 -0.0516 | USP39 -0.108 | USP4 0.17
